Hit rate of the full screen: of about 44,000 sequences, about 3,200 (7.3%) were called active. Cut-off read from the data, not from the text of the source: active = GI50 up to about 1.1 µM and inactive = higher. For the sample, actives were picked, then their nearest neighbours and some sequences at random. Entries with a potency or affinity are not part of this list.

This note sets out measurements from ChEMBL document CHEMBL1201862, “PubChem BioAssay data set” (2004).

In this assay the test system is DU-145.
Usually GI50 stands for the concentration at which growth is held to half of that of the control. Low values mean greater sensitivity of the cells, high ones lower sensitivity of the cells. On to “[Bis(aminomethyl)dimethylsilane]tetrachloroplatinum(IV), CHEMBL2146190”, for which the GI50 stood at 5020 nM.

In the case of “[Bis(aminomethyl)pentamethylenesilane]tetrachloropaltinum(IV), CHEMBL2146204”, it took 344 nM to inhibit growth by half (GI50).

“[Bis(aminomethyl)pentamethylenesilane]dichloropaltinum(II), CHEMBL2146202” yielded a GI50 of 1290 nM.

As for “[Bis(aminomethyl)tetramethylenesilane]tetrachloropaltinum(IV), CHEMBL2146189”, the GI50 is 2220 nM.

As to CISPLATIN, CHEMBL11359, the concentration for 50% growth inhibition (GI50) is 1990 nM.

Substance “[Bis(aminomethyl)tetramethylenesilane]dichloropaltinum(II), CHEMBL2146205” came in with a 50% growth inhibitory concentration (GI50) of 8150 nM.
